Data from PubChem BioAssay (NCATS).
Several values for one entry are separate records, joined by “and”; a condition that tells them apart may be missing. Equal entries are not always repeated. Activity calls are given as the source filed them. Calls come from the whole dose curve.

Test: qHTS drug screen for cell cycle checkpoint inhibitors in PARPi-resistant BRCA-mutant ovarian cancer cell lines. (AID 1963452)
Conditions: PEO1/OlaR viability, CellTiter-Glo luminescence, 96 h; for Z-AUC: stronger effect = lower value
Text: Women's Malignancies Branch, Center for Cancer Research (CCR),
National Cancer Institute (NCI), National Institutes of Health (NIH), Bethesda, MD
Poly (ADP-ribose) polymerase inhibitors (PARPis) have changed the treatment paradigm in breast cancer gene (BRCA) - mutant high-grade serous ovarian carcinoma (HGSC). However, most patients eventually develop resistance to PARPis, highlighting an unmet need for improved therapeutic strategies. Using high-throughput drug screens, we identified ataxia telangiectasia and rad3-related protein/checkpoint kinase 1 (CHK1) pathway inhibitors as cytotoxic and further validated the activity of the CHK1 inhibitor (CHK1i) prexasertib in PARPi-sensitive and -resistant BRCA-mutant HGSC cells and xenograft mouse models. CHK1i monotherapy induced DNA damage, apoptosis, and tumor size reduction. We then conducted a phase 2 study (NCT02203513) of prexasertib in patients with BRCA-mutant HGSC. The treatment was well tolerated but yielded an objective response rate of 6% (1 of 17; one partial response) in patients with previous PARPi treatment. […] BRCA reversion mutation in previously PARPi-treated BRCA-mutant patients was not associated with resistance to CHK1i.
Among others, 1082 oncology drugs, both approved and investigational, were prioritized based on their status in clinical trial development. […] Drugs with average Z-AUC values less than -1.0 in all three cell lines were classified as "hits" resulting in 151 oncology drug hits. The screen also confirmed cross-resistance between olaparib and other PARPis (rucaparib, niraparib, and talazoparib) in PARPi-resistant PEO1/OlaR and PEO4.
[1] G. L. Lin, K. M. Wilson, M. Ceribelli, B. Z. Stanton, P. J. Woo, S. Kreimer, E. Y. Qin, X. Zhang, J. Lennon, S. Nagaraja, P. J. Morris, M. Quezada, S. M. Gillespie, D. Y. Duveau, A. M. Michalowski, P. Shinn, R. Guha, M. Ferrer, C. Klumpp-Thomas, S. Michael, C. McKnight, P. Minhas, Z. Itkin, E. H. Raabe, L. Chen, R. Ghanem, A. C. Geraghty, L. Ni, K. I. Andreasson, N. A. Vitanza, K. E.Warren, C. J. Thomas, M. Monje, Therapeutic strategies for diffuse midline glioma from high-throughput combination drug screening. Sci. Transl. Med. 11, (2019).
[2] T. M. Yamamoto, A. McMellen, Z. L. Watson, J. Aguilera, R. Ferguson, E. Nurmemmedov, T. Thakar, G. L. Moldovan, H. Kim, D. M. Cittelly, A. M. Joglar, E. P. Brennecke, H. Wilson, K. Behbakht, M. J. Sikora, B. G. Bitler, Activation of Wnt signaling promotes olaparib resistant ovarian cancer. Mol. Carcinog. 58, 1770 - 1782 (2019).
PROTOCOL TABLE (as described by Inglese J, Shamu CE and Guy RK. 2007)
SEQUENCE No. (e.g., 1, 2, 3, etc.); […] (e.g., Cells, Incubation, Reagent, etc.); VALUE; DESCRIPTION.
1; Compounds; 20nL; 1536-well white tissue culture-treated plates.
2; Cells; 5 uL; PEO1, PEO4, and PEO1/OlaR cells at 600 cells per well.
3; Incubation; 96 hr; 37C, 95% humidity, 5% CO2.
4; Reagent; 3 uL; CellTiter-Glo (Promega).
5; Incubation; 15 min; room temperature.
6; Detection; Luminescence, PHERAstar (BMG Labtech) plate reader.
NOTES (numbers refer to Sequence numbers above)
1. MIPE 5.0 compounds were acoustically dispensed by Echo Acoustic Liquid Handler (Beckman Coulter Life Sciences). Each compound was plated at an 11-point concentration range with 1:3 dilution. Bortezomib, a proteasome inhibitor (final concentration, 20 uM), was used as a positive.
2. PEO1, PEO4, and PEO1/OlaR were trypsinized and dispensed in 5 uLof growth medium using a Multidrop Combi dispenser at a density of 600 cells per well to allow compounds to be present during the exponential growth phase.
3. Plates were incubated for 96 hours at standard incubator conditions and covered by a stainless steel gasketed lid to prevent evaporation.
4. Three microliters of CellTiter-Glo (Promega) were added to each well.
5. Plates were incubated at room temperature for 15 min with a stainless-steel lid in place.
6. Luminescence readings were taken using PHERAstar (BMG Labtech). […]

[1] = measured here: PEO1 parental Z-AUC
Potency is the fitted concentration of half-maximal effect.

Compound | Potency | Z-AUC [1] | Z-AUC (measured here: PEO4 Z-AUC) | Z-AUC
COc1ccc(N(C)c2nc(C)nc3ccccc23)cc1 | 3.9 nM (active) | -2.78 | -2.81 | 
CN(C)C1CCN(C(=O)c2ccc(NC(=O)Nc3ccc(-c4nc(N5CCOCC5)nc(N5CCOCC5)n4)cc3)cc2)CC1 | 309 nM (active) and 692 nM (active) | -2.41 and -1.47 | -1.87 and -2.03 | 
COCCOc1cnc2ccn([C@H](C)c3nnc4c(F)cc(-c5cnn(C)c5)cn34)c(=O)c2c1 |  | 0.929 | 1.44 | 1.14 (inactive)
Cc1c(F)cc(C(=O)NC2CC2)cc1-c1c(F)cn2c(C(C)(C)C)nnc2c1F |  | 0.963 | 1.81 | 0.645 (inactive)
CN1CCN(c2ccc(C(=O)Nc3n[nH]c4ccc(Cc5cc(F)cc(F)c5)cc34)c(NC3CCOCC3)c2)CC1 |  | -1.2 | -1.38 | -0.903 (inactive)
c1cn2cc(-c3ccc4cn[nH]c4c3)nc(Nc3ccc(N4CCOCC4)cc3)c2n1 |  | -0.0182 | 0.447 | -0.306 (inactive)
C[C@H]1[C@H](O)O[C@@H]2O[C@@]3(C)CC[C@H]4[C@H](C)CC[C@@H]1[C@@]24OO3 |  | 0.808 | 1.02 | 1.05 (inactive)
CCNC(=O)Nc1ncc(-c2cc(-c3c(C)cc(OC)cc3C)nc(-c3cnccn3)n2)s1 |  | 1.44 | 1.47 | 0.457 (inactive)
Clc1cc2c(NC3CCCC3)nnc(-c3ccncc3)c2cc1Cl |  | 0.551 | 0.556 | -0.0819 (inactive)
CN1CCN(C2CCC(n3cc(-c4ccc(Oc5ccccc5)cc4)c4c(N)ncnc43)CC2)CC1 (configuration not stated) |  | -1.14 | -0.439 | -1.03 (inactive)
CCOc1cc(C(=O)N2CCC(N3CCN(C)CC3)CC2)ccc1Nc1ncc2c(n1)N(C1CCCC1)c1ccccc1C(=O)N2C |  | 0.31 | -0.487 | -1.32 (inactive)
COc1ncc(Nc2ncc([C@H](C)N3CCN(S(C)(=O)=O)CC3)cc2-c2nc(C)nc(N)n2)cc1F |  | -0.0225 | -0.164 | -0.261 (inactive)
Cc1ccc(-c2ccc3ncc4c(c3n2)n(C2CCN(C(=O)[C@H](C)O)CC2)c(=O)n4C)cn1 |  | -2.34 | -2.23 | -1.81 (inactive)
Cc1cnc(Nc2ccc(F)cc2Cl)nc1-c1c[nH]c(C(=O)NC(CO)c2cccc(Cl)c2)c1 (configuration not stated) |  | -0.607 | -0.952 | -0.685 (inactive)
